PubChem BioAssay (NCI)
Compounds without any hit were thinned out: in the full panel of roughly 79,000, 15% have a hit. Active and inactive are the calls of the source. Cut-off read from the data, not from the text of the source: active = growth inhibition above about 70%; inactive = the rest.

Experiments:
[1] = NCI Yeast Anticancer Drug Screen. Data for the rad52 strain (AID 147);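 note: 0% = growth of vehicle-treated control cultures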; details: S. cerevisiae rad52 mutant growth inhibition, stronger effect = higher value
Outline: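 Read-out: growth inhibition versus vehicle-treated controls. Cells were a DNA repair-deficient yeast strain treated with compounds.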

[2] = NCI Yeast Anticancer Drug Screen. Data for the wt1 strain (AID 149);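 note: 0% = growth of vehicle-treated wt1 cultures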; details: S. cerevisiae wt1 strain (SPY 50644) growth inhibition, stronger effect = higher value
Outline: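 Each compound is tested on wt1 yeast and the loss of growth versus vehicle gives the inhibition value.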

[3] = NCI Yeast Anticancer Drug Screen. Data for the rad50EPP+ strain (AID 151);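 note: 0% = growth of vehicle-treated control cultures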; details: S. cerevisiae rad50 mutant strain, stronger effect = higher value
Outline: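 Growth inhibition read against vehicle controls in rad50EPP+ yeast, a strain altered in DNA damage repair, after compound exposure.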

[4] = NCI Yeast Anticancer Drug Screen. Data for the mgt1 strain (AID 153); details: S. cerevisiae mgt1 mutant growth inhibition, stronger effect = higher value
Outline: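 mgt1 yeast grown with test compound; read-out is growth inhibition versus vehicle-treated cultures.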

[5] = NCI Yeast Anticancer Drug Screen. Data for the rad50 strain (AID 155);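 note: 0% = growth of vehicle-only cultures of the same strain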; details: S. cerevisiae rad50 strain growth inhibition, stronger effect = higher value
Outline: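 Vehicle-treated cultures provide the reference for the growth inhibition reported for compound-exposed, repair-deficient yeast.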

[6] = NCI Yeast Anticancer Drug Screen. Data for the mec2-1 strain (AID 157); details: S. cerevisiae mec2-1 strain, stronger effect = higher value
Outline: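 Yeast mec2-1 mutant treated with compound. Readout: growth inhibition vs vehicle controls.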

[7] = NCI Yeast Anticancer Drug Screen. Data for the rad14 strain (AID 159);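 note: 0% = growth of vehicle-treated control cultures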; details: S. cerevisiae rad14 strain growth inhibition, stronger effect = higher value
Outline: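 Inhibition of growth is reported for a repair-deficient yeast mutant following compound treatment, calculated relative to cultures that received vehicle.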

[8] = NCI Yeast Anticancer Drug Screen. Data for the sgs1 mgt1 strain (AID 161);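 note: 0% = growth of cultures given vehicle only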; details: S. cerevisiae sgs1 mgt1 strain, stronger effect = higher value
Outline: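 Test agents were incubated with a DNA-repair-mutant yeast strain. Growth was then read and compared against vehicle-treated controls.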

[9] = NCI Yeast Anticancer Drug Screen. Data for the CLN2oe strain (AID 163);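 note: 0% = growth of vehicle-only control cultures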; details: S. cerevisiae CLN2oe strain, stronger effect = higher value
Outline: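 Read-out: yeast growth inhibition, expressed relative to vehicle-only controls. The strain bears an engineered cell-cycle alteration.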

[10] = NCI Yeast Anticancer Drug Screen. Data for the bub3 strain (AID 167); details: S. cerevisiae bub3 mutant strain, stronger effect = higher value
Outline: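 Mutant yeast screening strain plus compound; vehicle-treated cultures serve as the 0% inhibition reference.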

[11] = NCI Yeast Anticancer Drug Screen. Data for the wt2 strain (AID 169); details: S. cerevisiae wt2 strain growth inhibition, stronger effect = higher value
Outline: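 Read-out: growth inhibition versus vehicle-treated control cultures after compound exposure of the yeast strain.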

[12] = NCI Yeast Anticancer Drug Screen. Data for the mlh1 strain (AID 171);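 note: 0% = growth of vehicle-treated control cultures of the same strain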; details: S. cerevisiae mlh1 strain growth inhibition, stronger effect = higher value
Outline: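 Read-out: growth inhibition versus vehicle controls. Strain: engineered yeast with a defined DNA repair or cell cycle defect, compound-treated.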

[13] = NCI Yeast Anticancer Drug Screen. Data for the sgs1 strain (AID 173);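 note: 0% = growth of vehicle-only control cultures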; details: S. cerevisiae sgs1 mutant, stronger effect = higher value
Outline: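 Read-out: yeast growth inhibition relative to vehicle controls, following compound exposure of a strain with a defined DNA repair/cell cycle alteration.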

[14] = NCI Yeast Anticancer Drug Screen. Data for the mlh1 rad18 strain (AID 175); details: S. cerevisiae mlh1 rad18 strain growth inhibition, stronger effect = higher value
Outline: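 Yeast w/ defined DNA-repair lesions; compound exposure; growth vs vehicle controls → % inhibition.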

[15] = NCI Yeast Anticancer Drug Screen. Data for the rad18 strain (AID 177); details: S. cerevisiae rad18 mutant growth inhibition, stronger effect = higher value
Outline: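 Readout: growth inhibition vs vehicle controls. Cells: genetically altered yeast strain, DNA repair defect.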

[16] = at 5.0 µM (retest, dose inferred, filed as 0.5)
[17] = at 50.0 µM (retest, dose inferred, filed as 5.0)

Measured: growth inhibition

CNC(=O)OCc1c2ccncc2c(C)c2c1[nH]c1ccccc12
inactive: [1]; at 1.2 µM 59% | [2]; at 1.2 µM 2% | [2]; at 3.7 µM 6% | [2]; at 11.0 µM 6% | [2]; at 33.0 µM 21% | [2]; at 100.0 µM 56% | [3]; at 1.2 µM 1% | [3]; at 3.7 µM 17% | [3]; at 11.0 µM 14% | [3]; at 33.0 µM 31% | [3]; at 100.0 µM 45% | [4]; at 1.2 µM 2% | [4]; at 3.7 µM 21% | [4]; at 11.0 µM 18% | [4]; at 33.0 µM 34% | [4]; at 100.0 µM 55% | [5]; at 1.2 µM 33% | [5]; [16] 61% | [5]; at 50.0 µM 56.4% | [6]; at 1.2 µM 13% | [6]; at 3.7 µM 60% | [6]; [16] 56% | [7]; at 1.2 µM 23% | [8]; [16] 40% | [8]; [17] 13% | [8]; at 50.0 µM 51.5% | [9]; at 1.2 µM 6% | [9]; at 3.7 µM 19% | [9]; at 11.0 µM 21% | [9]; at 33.0 µM 34% | [9]; at 100.0 µM 57% | [10]; at 1.2 µM -41% | [10]; at 3.7 µM -56% | [10]; [16] -12% | [10]; at 11.0 µM -27% | [10]; at 33.0 µM 0% | [10]; [17] -48% | [10]; at 50.0 µM -12.1% | [10]; at 100.0 µM 39% | [11]; at 1.2 µM -17% | [11]; at 3.7 µM -21% | [11]; at 11.0 µM -9% | [11]; at 33.0 µM -1% | [11]; at 100.0 µM 42% | [12]; at 1.2 µM 6% | [12]; at 3.7 µM 20% | [12]; at 11.0 µM 26% | [12]; at 33.0 µM 38% | [12]; at 100.0 µM 66% | [13]; at 1.2 µM 67% | [14]; [16] 33%
active: [1]; at 3.7 µM 82% | [1]; at 11.0 µM 88% | [1]; at 33.0 µM 90% | [1]; at 100.0 µM 88% | [5]; at 3.7 µM 72% | [5]; at 11.0 µM 82% | [5]; at 33.0 µM 86% | [5]; [17] 75% | [5]; at 100.0 µM 82% | [6]; at 11.0 µM 84% | [6]; at 33.0 µM 90% | [6]; [17] 89% | [6]; at 50.0 µM 73.8% | [6]; at 100.0 µM 87% | [7]; at 3.7 µM 80% | [7]; at 11.0 µM 89% | [7]; at 33.0 µM 92% | [7]; at 100.0 µM 89% | [13]; at 3.7 µM 76% | [13]; at 11.0 µM 84% | [13]; at 33.0 µM 85% | [13]; at 100.0 µM 84% | [14]; [17] 71% | [14]; at 50.0 µM 82.8% | [15]; at 1.2 µM 89% | [15]; at 3.7 µM 93% | [15]; at 11.0 µM 93% | [15]; at 33.0 µM 91% | [15]; at 100.0 µM 87%

CNC(=O)OCc1c(COC(=O)NC)c(C)n(-c2ccc(Br)cc2)c1C
inactive: [1]; at 1.2 µM -7% | [1]; at 3.7 µM -6% | [1]; at 11.0 µM -8% | [1]; at 33.0 µM 6% | [2]; at 1.2 µM -41% | [2]; at 3.7 µM -38% | [2]; at 11.0 µM -37% | [2]; at 33.0 µM -32% | [3]; at 1.2 µM -25% | [3]; at 3.7 µM -19% | [3]; at 11.0 µM -24% | [3]; at 33.0 µM -25% | [3]; at 100.0 µM -3% | [4]; at 1.2 µM -15% | [4]; at 3.7 µM -17% | [4]; at 11.0 µM -20% | [4]; at 33.0 µM 14% | [5]; at 1.2 µM -15% | [5]; at 3.7 µM -27% | [5]; [16] 27% | [5]; at 11.0 µM -17% | [5]; at 33.0 µM -2% | [5]; [17] 46% | [5]; at 50.0 µM 30.4% | [6]; at 1.2 µM -37% | [6]; at 3.7 µM -24% | [6]; [16] 22% | [6]; at 11.0 µM -23% | [6]; at 33.0 µM -8% | [6]; [17] 23% | [6]; at 50.0 µM 13% | [7]; at 1.2 µM -23% | [7]; at 3.7 µM -16% | [7]; at 11.0 µM -7% | [8]; [16] 4% | [8]; [17] -61% | [9]; at 1.2 µM -7% | [9]; at 3.7 µM 0% | [9]; at 11.0 µM -1% | [9]; at 33.0 µM -2% | [9]; at 100.0 µM 69% | [10]; at 1.2 µM -29% | [10]; at 3.7 µM -18% | [10]; [16] 0% | [10]; at 11.0 µM -18% | [10]; at 33.0 µM 41% | [10]; [17] -63% | [11]; at 1.2 µM -28% | [11]; at 3.7 µM -19% | [11]; at 11.0 µM -19% | [11]; at 33.0 µM -13% | [12]; at 1.2 µM -26% | [12]; at 3.7 µM -13% | [12]; at 11.0 µM 9% | [12]; at 33.0 µM 59% | [13]; at 1.2 µM 15% | [13]; at 3.7 µM 12% | [13]; at 11.0 µM 19% | [13]; at 33.0 µM 32% | [14]; [16] 25% | [15]; at 1.2 µM -19% | [15]; at 3.7 µM -12% | [15]; at 11.0 µM -5% | [15]; at 33.0 µM 43%
active: [1]; at 100.0 µM 87% | [2]; at 100.0 µM 98% | [4]; at 100.0 µM 99% | [5]; at 100.0 µM 91% | [6]; at 100.0 µM 97% | [7]; at 33.0 µM 73% | [7]; at 100.0 µM 98% | [8]; at 50.0 µM 78% | [10]; at 50.0 µM 85% | [10]; at 100.0 µM 98% | [11]; at 100.0 µM 96% | [12]; at 100.0 µM 97% | [13]; at 100.0 µM 96% | [14]; [17] 84% | [14]; at 50.0 µM 86.8% | [15]; at 100.0 µM 96%

COc1cc(C2C3=C(COC3=O)Oc3cc4c(cc32)OCO4)cc(OC)c1O (stereo not given)
inactive: [2]; at 1.2 µM 1% | [2]; at 3.7 µM 2% | [2]; at 11.0 µM 3% | [2]; at 33.0 µM 6% | [2]; at 100.0 µM 8% | [3]; at 1.2 µM -2% | [3]; at 3.7 µM 0% | [3]; at 11.0 µM 1% | [3]; at 33.0 µM -3% | [3]; at 100.0 µM 0% | [4]; at 1.2 µM 0% | [4]; at 3.7 µM -2% | [4]; at 11.0 µM 15% | [4]; at 33.0 µM -2% | [4]; at 100.0 µM 7% | [5]; [16] 14% | [6]; at 1.2 µM 12% | [6]; at 3.7 µM 7% | [6]; [16] -24% | [6]; at 11.0 µM 18% | [6]; at 33.0 µM 25% | [6]; [17] 39% | [6]; at 50.0 µM 59.1% | [6]; at 100.0 µM 29% | [7]; at 1.2 µM 5% | [7]; at 3.7 µM 5% | [7]; at 11.0 µM 16% | [7]; at 33.0 µM 12% | [7]; at 100.0 µM 15% | [8]; [16] -3% | [8]; [17] 47% | [8]; at 50.0 µM 36.7% | [9]; at 1.2 µM 0% | [9]; at 3.7 µM -3% | [9]; at 11.0 µM 5% | [9]; at 33.0 µM 17% | [9]; at 100.0 µM 21% | [10]; at 1.2 µM 1% | [10]; at 3.7 µM -1% | [10]; [16] -18% | [10]; at 11.0 µM 14% | [10]; at 33.0 µM 10% | [10]; [17] 9% | [10]; at 50.0 µM 23.3% | [10]; at 100.0 µM 13% | [11]; at 1.2 µM 2% | [11]; at 3.7 µM 1% | [11]; at 11.0 µM 5% | [11]; at 33.0 µM 6% | [11]; at 100.0 µM 8% | [14]; [16] -10% | [14]; [17] 58% | [15]; at 1.2 µM 11% | [15]; at 3.7 µM 11% | [15]; at 11.0 µM 19% | [15]; at 33.0 µM 9% | [15]; at 100.0 µM 24%
active: [1]; at 1.2 µM 90% | [1]; at 3.7 µM 86% | [1]; at 11.0 µM 93% | [1]; at 33.0 µM 93% | [1]; at 100.0 µM 94% | [5]; at 1.2 µM 88% | [5]; at 3.7 µM 88% | [5]; at 11.0 µM 92% | [5]; at 33.0 µM 92% | [5]; [17] 97% | [5]; at 50.0 µM 70% | [5]; at 100.0 µM 93% | [14]; at 50.0 µM 72.7%
